These results are taken from PubChem BioAssay AID1347156 (National Center for Advancing Translational Sciences (NCATS), 2019).

Structures are written as SMILES. Records with an inconclusive call do not appear. Values without a mark were called inactive. Calls of active or inactive are those of the source. Calls follow the shape of the dose curve; as a rule, active = well fitted cell-killing curve with a large enough effect; inconclusive = small, poorly fitted or top-dose-only effect; inactive = flat fitted curve, though single readings scatter.
% is scaled to controls: 0 for no effect and ±100 for the full control effect; potency is read from the fitted curve at half-maximal effect.

The nature of this assay: DAPI mCherry counterscreen qHTS for Zika virus inhibitors. Also: nearly all actives have a fitted effect of over 55% in size. The following applies: Vero cells, DAPI nuclear count cytotoxicity, imaging 48-72 h, infected with Zika reporter virus, MOI 1; series mostly up to 32.6 µM; activity change, negative = cell loss: at the top concentration. The gist of the method: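 Vero cells (5,000/well), plated overnight, given compounds then recombinant ZIKV-mCherry at MOI 1 for 48-72 hrs at 37 degrees C; PFA-fixed, Hoechst-stained and imaged; nuclei counted and mCherry-positive cells scored as percent infection.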
(In general: The purpose of a counterscreen is to sort out artefacts and off-target activity.)
Turning to `Cc1ccc(-c2nnc(Nc3ccc(S(N)(=O)=O)cc3)c3ccccc23)cc1S(=O)(=O)N1CCOCC1`, the “activity change, negative = cell loss” value was -13.5%.
In the case of `CN(Cc1ccc(C(=O)O)cc1)c1ccc(OCc2c(-c3c(Cl)cccc3Cl)noc2C2CC2)nc1C(F)(F)F`, the Potency was 15.8 µM (active).
As for `O=S(=O)(Nc1cc(Cl)c(Oc2cnc3ccccc3c2)c(Cl)c1)c1ccc(Cl)cc1Cl`, the Potency is 12.6 µM (active).
Take `O=C(Nc1cccc(C(=O)OCc2cc(=O)n3nc(C4CC4)sc3n2)c1)c1ccc(F)cc1`: the “activity change, negative = cell loss” value is -8.64%.
Turning to `Cc1cc(-c2ccc(N=Nc3c(S(=O)(=O)O)cc4cc(S(=O)(=O)O)cc(N)c4c3O)c(C)c2)ccc1N=Nc1c(S(=O)(=O)O)cc2cc(S(=O)(=O)O)cc(N)c2c1O`, the “activity change, negative = cell loss” value was -4.8%.
On to `O=C(O)c1ccccc1-c1c2cc(I)c(=O)c(I)c-2oc2c(I)c(O)c(I)cc12`, for which the “activity change, negative = cell loss” value was -8.64%.
Turning to `COc1ccc(Br)cc1S(=O)(=O)NC(=O)/C=C/c1ccccc1Cc1ccc2ccccc2c1`, the Potency is 31.6 µM (active).
As for `O=C(Nc1c(C(=O)O)oc2ccccc12)c1ccc(C(F)(F)F)cc1`, the “activity change, negative = cell loss” value was -19.9%.
For the compound `Cc1nc(N=Nc2cc(S(=O)(=O)O)c3cc([N+](=O)[O-])cc(S(=O)(=O)O)c3c2)c(COP(=O)(O)O)c(C=O)c1O`, the “activity change, negative = cell loss” value was -14.8% [at 37.3 µM].
With `COc1cc(C(=O)NS(=O)(=O)c2ccccc2C)ccc1Cc1cn(C)c2ccc(NC(=O)OC3CCCC3)cc12`, the Potency was 35.5 µM (active).
As to `COc1cc(C)c(C(=O)OC2C(C)OC(OC3CCC(C)C4C3C=C(C)C3/C(C)=C\CC/C(C)=C/C5(C)C=C(C(=O)O)C(C)CC56OC(=O)/C(=C(\O)C34C)C6=O)C(O)C2O)c(OC)c1` (configuration not stated), the “activity change, negative = cell loss” value is -11.1% [at 8.16 µM].
`COc1ccc(S(=O)(=O)Nc2cc(-c3c(O)ccc4ccccc34)c(O)c3ccccc23)cc1`: the Potency is 10 µM (active).
As to `O=C(O)C(Cc1cc(I)c(O)c(I)c1)c1ccccc1` (configuration not stated), the Potency is 4.47 µM (active).
For `Cc1cc(C)c2c(c1)C(N(Cc1cc(C(F)(F)F)cc(C(F)(F)F)c1)c1nnn(C)n1)CCCN2CC1CCC(C(=O)O)CC1` (configuration not stated), the Potency was 35.5 µM (active).
On to `O=C(O)c1c(Br)c(Br)c(Br)c(Br)c1C1c2ccc(O)cc2Oc2cc(O)ccc21`, for which the Potency is 20 µM (active).
For the compound `O=C(O)c1cnn(-c2nc3cc(OC(F)(F)F)c(Cl)cc3[nH]2)c1`, the “activity change, negative = cell loss” value is -7.21%.
Consider `CCOC(=O)c1ccc(N2C(=O)c3n[nH]c(-c4cccs4)c3C2c2ccc(Cl)cc2Cl)cc1` (configuration not stated), for which the Potency was 11.2 µM (active).
As to `CCOc1nc2cccc(C(=O)OC(C)OC(=O)OC3CCCCC3)c2n1Cc1ccc(-c2ccccc2-c2nn[nH]n2)cc1` (configuration not stated), the Potency is 15.8 µM (active).
Still for that read-out and setting: the value for `CNC(=O)c1cc(Oc2ccc(NC(=O)Nc3ccc(Cl)c(C(F)(F)F)c3)cc2)ccn1` was 4.47 µM (active); that for `CC(C)c1cc(C(C)C)c(CC(=O)NS(=O)(=O)Oc2c(C(C)C)cccc2C(C)C)c(C(C)C)c1` was 10 µM (active); that for `CC(C)=CCc1c2c(c3occ(-c4ccc(O)c(O)c4)c(=O)c3c1O)C=CC(C)(C)O2` was 8.91 µM (active).
In the case of `Cc1ccc(-n2[nH]c(C)c(N=Nc3cccc(-c4cccc(C(=O)O)c4)c3O)c2=O)cc1C`, the Potency is 14.1 µM (active).
